Hits are enriched below; roughly 2.2% of the tested compounds scored in any of these assays.
TMEM16A act: mouse TMEM16A channel activation, primary screen; Q8BHY3; HEK293 TMEM16A/YFP-H148Q/I152L, iodide quench fluorescence; active compounds read low; B-score at 10 µM; 340,000 compounds, 0.3% hits;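 active = fluorescence-ratio B-score plate-corrected deviation score at least 3 library SD below zero, with starting fluorescence score within 5 deviations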;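 also: channel opened by trigger with iodide after compound preincubation; score built on the fluorescence ratio of max minus min over baseline; more negative score means more quench and so TMEM16A activation or potentiation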
M1 ag parental: counter-screen for M1 agonists: effect in parental CHO-K1 cells. Fluo-8 calcium fluorescence; scaled to maximal ATP response, vehicle zero. activation, % at 3 µM. 360,000 compounds, 0.48% hits. AID 602248; in the data active = activation above about 15%;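 also: untransfected CHO-K1 host cells lacking M1 receptor as counterscreen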
NTR1 ag: agonists of human neurotensin receptor NTR1; P30989; NTR1-U2OS beta-arrestin-GFP spot imaging, agonist mode; 330,000 compounds, 0.17% hits; activation, % at 20 µM; AID 493036;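 active = activation at or above 40% of the spot to cytoplasm intensity ratio, with at least 20 cells analyzed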;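 also: 0% = DMSO without peptide and 100% = 100 nM NTR1 peptide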
Target sequence (P30989 whole entry, looked up): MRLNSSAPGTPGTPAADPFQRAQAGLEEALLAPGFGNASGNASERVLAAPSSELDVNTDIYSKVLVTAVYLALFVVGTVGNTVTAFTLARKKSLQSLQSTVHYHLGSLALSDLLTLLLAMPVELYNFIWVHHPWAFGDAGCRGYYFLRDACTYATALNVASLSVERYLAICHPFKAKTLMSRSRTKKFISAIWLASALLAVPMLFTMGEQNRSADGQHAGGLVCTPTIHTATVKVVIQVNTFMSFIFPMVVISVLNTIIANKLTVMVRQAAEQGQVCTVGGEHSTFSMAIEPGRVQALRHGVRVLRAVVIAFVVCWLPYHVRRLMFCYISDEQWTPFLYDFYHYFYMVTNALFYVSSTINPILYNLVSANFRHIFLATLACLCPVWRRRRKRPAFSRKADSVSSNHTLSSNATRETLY
TMEM16A inh: blocks the mouse calcium-activated chloride channel TMEM16A. 310,000 compounds, 1.2% hits. AID 588511. Q8BHY3. normalized B-score (activity score, 25-100; higher = stronger inhibition) at 10 µM. HEK293 TMEM16A/YFP iodide influx fluorescence, ionomycin;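 active = ratio plate-corrected score three or more library SD toward inhibition, starting fluorescence score within five deviations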;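 also: score derived from kinetic fluorescence span divided by baseline fluorescence per well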
M1 PAM parental: counter-screen for M1 PAMs: effect in parental CHO-K1 cells; activation, % at 3 µM; 360,000 compounds, 0.02% hits; ATP EC20, Fluo-8 calcium fluorescence; 0% at ATP EC20, 100% at ATP max;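 active = activation above the run cutoff, the mean activation of all test compounds plus 3 SD, cut at about 40% in these data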;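 also: peak over basal fluorescence ratio in a 140 s read after ATP addition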
CHO-K1 Ca antag: nonselective inhibitor or artifact in parental CHO-K1 cells; ATP-induced calcium, Fluo-8 fluorescence; 360,000 compounds, 0.6% hits; inhibition, % at 3 µM;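 active = inhibition above a per-plate cutoff, the plate's mean sample inhibition plus 3 SD, cut at about 24% in these data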;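 also: 0% = DMSO plus EC80 ATP and 100% = DMSO alone without ATP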
TMEM16A reconf: TMEM16A (mouse) chloride channel inhibition, re-confirmation; shares compounds with TMEM16A inh; HEK293 TMEM16A/YFP-H148Q, iodide quench fluorescence; ionomycin added to raise cell calcium; inhibition, % at 10 µM; 2,300 compounds, 39% hits; AID 652189;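 active = mean duplicate percent inhibition, scaled so buffer wells are 0 and the reference blocker 100, over three buffer SD above buffer mean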
HEK293 Ca mobil: calcium mobilization counter-screen hit for TMEM16A inhibitor series; shares compounds with TMEM16A inh; TMEM16A/YFP HEK293, Fluo4 calcium mobilization; calcium response (% of ionomycin), % at 10 µM; 2,300 compounds, 2% hits; AID 652231;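 active = duplicate-averaged calcium signal over 20% of the ionomycin maximum, relative to buffer baseline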;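 also: each well's signal is peak minus trough fluorescence divided by its pre-addition baseline; 0% = buffer wells and 100% = ionomycin wells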
Parental YFP cnt: acts in parental YFP-HEK293 cells lacking TMEM16A, counter-screen; iodide YFP quench, ionomycin; AID 652233; 2,300 tested, under 10 active; shares compounds with TMEM16A inh; YFP ratio F(max-min)/F0 at 10 µM;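 active = yellow fluorescent protein signal ratio exceeding the buffer control mean by over 5 SD of those controls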;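 also: ratio is mean of duplicate wells from kinetic YFP trace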
ClC-1 rat inh: selectivity of TMEM16A inhibitors: inhibition of rat ClC-1 chloride channel; shares compounds with TMEM16A inh; CHO ClC-1-YFP, iodide influx fluorescence quench; iodide control reads 0, buffer control 100; ratio percent, % at 10 µM; 2,300 tested, under 10 active; AID 652236;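 active = duplicate-mean ratio percent above the mean of iodide-only control wells, which defines zero, plus 5 of their SD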;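 also: higher percent means stronger block of ClC-1 iodide influx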
An asterisk follows results filed as active; i = inactive; x = no result shown.

SMILES	TMEM16A act	M1 ag parental	NTR1 ag	TMEM16A inh	M1 PAM parental	CHO-K1 Ca antag	TMEM16A reconf	HEK293 Ca mobil	Parental YFP cnt	ClC-1 rat inh
Cc1nc(-c2c(-c3ccc(O)cc3O)noc2C(F)(F)F)cs1	i	0.5	0.0	100*	-10.1	13.2	i	i	-0.983	2.0
CCC1=C(NCc2ccccc2)COC1=O	x	1.6	x	x	15.3	-11.7	x	x	x	x
CCn1c(SCC(=O)c2[nH]c(C)c(C(C)=O)c2C)nnc1-c1cccs1	i	4.6	0.0	25*	3.6	-0.1	39.5%*	i	-0.864	-24.0
COc1ccc(C)cc1S(=O)(=O)N1CCN(C/C=C/c2ccccc2)CC1	i	0.9	-2.2	x	-1.4	-9.5	x	x	x	x
COC(=O)c1ccc(NS(=O)(=O)c2ccc(OC)cc2)cc1	i	1.8	1.7	100*	-2.1	-8.4	i	i	-1.11	-14.0
CC(C)CN(C(=O)c1cccc([N+](=O)[O-])c1)c1c(N)n(CC(C)C)c(=O)[nH]c1=O	i	0.9	-0.9	i	15.3	-13.8	x	x	x	x
CCOc1cc(/C=C2/C(=O)N(c3ccccc3)N=C2C)ccc1OC(=O)c1cccs1	i	0.9	16.3	25*	22.7	-14.2	i	i	-1.05	-10.5
COc1cc2c(cc1NCc1ccccn1)oc1ccccc12	i	0.9	1.5	100*	11.0	0.8	i	i	-1.04	-13.0
CC1(C(=O)NC2CCCCCC2)CCN1C(=O)C1(c2ccccc2)CC1 (stereo not given)	x	0.5	x	x	8.8	-8.5	x	x	x	x
Cc1ccc(Cn2ncc3c(N4CCN(Cc5ccc(Cl)cc5)CC4)ncnc32)cc1	i	0.5	11.9	25*	9.9	15.6	17.5%*	i	-1.11	-7.5
COc1ccccc1C(=O)N(Cc1nc(-c2ccc(Cl)cc2)no1)C(C)C	i	2.1	-2.6	100*	5.8	4.2	i	i	-0.919	-3.0
CC(=O)Nc1ccc(S(=O)(=O)Oc2ccc(/C=N/NC(=O)c3ccc(Cl)cc3)cc2)cc1	i	2.1	3.8	i	15.2	-0.5	x	x	x	x
C=CCNc1ncnc2c1ncn2[C@H]1CN(Cc2ccc(-c3ccccc3)cc2)C[C@@H](CO)O1	x	11.2	x	x	7.9	-0.5	x	x	x	x
COc1ccc(C(C)=O)cc1CSc1nnnn1-c1ccc(O)cc1	i	5.3	2.5	i	12.5	-4.3	x	x	x	x
CCOC(=O)N(C)C[C@@H]1OCc2cnnn2CCCC(=O)N([C@H](C)CO)C[C@H]1C	x	0.1	x	x	-5.4	6.5	x	x	x	x
CC(=O)COc1ccc2c3c(c(=O)oc2c1C)CCCCC3	i	13.2	3.0	i	-5.1	-23.5	x	x	x	x
Cc1cc(O)c(C(C)C)cc1N=Nc1ccccc1C(=O)O	i	8.3	1.4	i	12.6	-13.4	37.5%*	i	-0.732	-8.0
CCC(C)Sc1ccc([C@@H]2[C@H]3C(=O)N(CC)C(=O)[C@H]3[C@]3(C(=O)OC)CCCCN23)cc1 (stereo not given in full)	i	-0.2	-2.8	i	-16.4	-15.3	27.5%*	i	-0.712	13.0
CCOc1ccc(OCCC(=O)Nc2ccccc2C(=O)NC2CC2)cc1	x	1.8	x	x	4.6	1.3	x	x	x	x
O=[N+]([O-])c1ccc(N2CCOCC2)cc1O	i	2.0	-0.4	i	11.6	-10.4	x	x	x	x
COc1ccc(-n2c(SCCC(=O)O)nnc2-c2ccncc2)cc1	i	0.1	2.4	100*	8.6	-3.8	i	i	-1.17	2.0
CC1(C)COCN1S(=O)(=O)c1ccc(C(=O)Nc2nnc(-c3ccc(Cl)s3)o2)cc1	x	x	2.3	100*	x	x	i	i	-0.858	-17.5
O=C(CN1CCC(c2nc3ccccc3s2)CC1)N1CCCCC1	i	2.6	1.5	i	18.2	-19.6	x	x	x	x
NC(COCc1ccccc1)c1csc(NC(=O)Nc2cccc(C(F)(F)F)c2)n1 (stereo not given)	x	0.7	x	x	6.5	8.5	x	x	x	x
O=C(CCN1C(=O)COc2ccccc21)N1CCCCC1	i	0.8	1.6	i	2.0	1.7	i	i	-0.957	-5.5
SMILES	TMEM16A act	M1 ag parental	NTR1 ag	TMEM16A inh	M1 PAM parental	CHO-K1 Ca antag	TMEM16A reconf	HEK293 Ca mobil	Parental YFP cnt	ClC-1 rat inh
COc1ccc(C(=O)Nc2nc(-c3cccs3)cs2)cc1	i	0.9	5.2	100*	11.6	-16.1	23.5%*	i	-1.08	-16.5
COc1cccc(CNc2cnc3ccccc3c2)c1O	i	15.7*	0.8	25*	4.4	7.3	25.5%*	i	-0.944	-13.0
CC(=O)c1cccc(S(=O)(=O)Nc2ccc3nc(C)sc3c2)c1	i	11.2	3.4	100*	-9.3	4.3	i	i	-0.956	-10.0
CCc1ccc(NC(=O)c2cnc(N3CCN(c4ccccn4)CC3)c3ccccc23)cc1	i	4.8	9.3	i	7.9	-3.7	i	i	-1.19	0.0
Cc1ccc(C(=O)NC(=S)NNC(=O)c2ccccc2O)cc1	i	0.1	5.3	i	3.4	-11.1	x	x	x	x
CC(Oc1ccc(Cl)cc1)c1ccnn1S(=O)(=O)c1ccccc1 (stereo not given)	i	-0.1	-0.2	100*	14.6	-7.5	32.0%*	i	-1.14	-12.5
CCc1ccc(S(=O)(=O)NCc2csc(-c3ccccc3)n2)s1	i	2.6	1.2	i	30.0	-13.8	x	x	x	x
C#CCOCCOCCOCCNc1nc(N2CCN(C(=O)CCCCCCCCCCNC(=O)[C@H]([C@@H](C)CC)n3cc(CCCCN=C(N)N)nn3)CC2)nc(N2CCN(C(=O)CCCCCCCCCCNC(=O)[C@H]([C@@H](C)CC)n3cc(CCCCN=C(N)N)nn3)CC2)n1	x	x	0.3	i	x	x	x	x	x	x
CC1CCN(c2ncnc3c2cnn3Cc2ccc(Cl)cc2)CC1	i	1.1	4.1	i	18.3	-3.0	i	i	-0.956	-10.5
CCCCOc1cccc(-c2cc(C(=O)NNC(=S)NCC)c3ccccc3n2)c1	i	1.1	5.5	25*	-3.6	-3.7	24.5%*	i	-0.926	-7.0
Cn1nc(CC(=O)Nc2ccc(N3CCN(C(=O)OC(C)(C)C)CC3)cc2)c2ccccc2c1=O	i	6.9	0.3	25*	-2.5	15.7	i	i	-1.07	-11.5
CCN(CC)c1ccc(C(=O)NNC(=O)Cn2c(=O)cnc3ccccc32)cc1	x	-0.2	x	x	-12.0	1.9	x	x	x	x
Cc1nc2ccccc2c2oc(C(=O)NCc3ccccn3)cc12	i	3.8	-1.2	25*	17.7	-25.8	i	i	-0.863	-1.0

From PubChem
